Test results published in ChEMBL document CHEMBL3988442, “University of Dundee, Small-Polar-MMV Screening Library” (2021).
Among all 69,000 compounds or so, about 950 (1.4%) showed an effect of 50% or more. The entries come from a sample that favours strong results as a whole.

system: Mycobacterium tuberculosis; test: Cornell M. t heat shock assay; format: functional, organism-based; set-up: dose or concentration left out as unconfirmed; note: in the data most compounds retested in dose-response had high values

Compound | Percent Effect [%]
COCCN1CCN(c2ccc3ccc(C(=O)NC4CC4)cn23)CC1 | -14.38
Cc1nc2[nH]cnc(NCCN3CCCC3)c-2n1 | 57.49
COc1ccc(CN2C[C@H]3C[C@H](CN(C)C)O[C@H]3C2)cc1.O=C(O)C(F)(F)F.O=C(O)C(F)(F)F | -20.17
CCN(C(=O)C(C)S(=O)(=O)Cc1nc(C)no1)c1ccccc1 (stereo not given) | -1.269
Cc1cccc(CN2CCC3(CC2)CN(c2cnn(C)c2)C(=O)CO3)n1.O=C(O)C(F)(F)F | -22.92
Cc1nc(CNCc2cccc(OC34CCCN(CC3)C4)c2)n[nH]1 (stereo not given) | -9.099
CCn1nc(C)c2nc(C)nc(NCCCn3cccn3)c21 | -3.879
CN(CCc1cccc2ccccc12)Cc1nc(N)nc(N(C)C)n1 | 75.75
O=C(CCN1CCN(c2ccc3nncn3n2)CC1)NC1CCCC1 | -7.134
O=C(O)C(F)(F)F.c1ccc2c(c1)N(CC1CCOC1)CC21CCN(c2cnccn2)CC1 (stereo not given) | 16.03
Cc1ccc(-c2nc(CN3CCc4cnc(C)nc4C3)no2)cc1 | 7.068
Cc1cccc(CN2CCc3ncnc(C4CC4)c3CC2)n1.O=C(O)C(F)(F)F | -23.65
CCOCC1CN(Cc2ccco2)Cc2nccn2C1.O=C(O)C(F)(F)F (stereo not given) | -9.1
CCc1ccc(CN2CC[C@H]3[C@H]2CC(=O)N3Cc2cccc(C)n2)o1.O=C(O)C(F)(F)F.O=C(O)C(F)(F)F | -1.259
COc1ccccc1N1CCC(CNCc2cccc(O)c2)C1 (stereo not given) | 14.53
CC(=O)N1CCC[C@@H](NCc2ccc(F)cc2)[C@@H]1c1ccc(C)s1 | 15.69
CN(C)CCN1C(=O)CCCC12CCCN(Cc1cccs1)C2.O=C(O)C(F)(F)F.O=C(O)C(F)(F)F (stereo not given) | -7.663
CN(C)S(=O)(=O)NCc1cccnc1Oc1ccccc1F | 7.179
CN(C)CCCNCCC(c1ccccc1)C1CCOC(C)(C)C1.O=C(O)C(=O)O (stereo not given) | 21.84
CN1CCN(C(=O)c2nnc3ccc(Cl)cc3n2)CC1 | 68.14
O=C(CN1CC(c2nc(C3CC3)no2)C1)NCc1ccc(F)cc1.O=C(O)C(=O)O | -19.44
Cc1nc(N2CCCC2)nc2c1CCN(Cc1ccsc1)CC2.O=C(O)C(F)(F)F | 100.4
COc1ccc(CN(C)c2ccc(-c3nccn3C)nn2)cc1OC | 6.196

Compound | Percent Effect [%]
CN(C)C(=O)[C@@H]1C[C@@H]2CCN(Cc3nccs3)C[C@@H]2O1.O=C(O)C(F)(F)F | -1.901
CCn1cc2c(n1)C(COC)CN(C(=O)c1ccccn1)C2 (stereo not given) | -31.72
O=C(O)C(F)(F)F.O=C(O)C(F)(F)F.c1cnc(N2CCO[C@H]3CN(CC4CC4)C[C@H]32)nc1 | -34.72
c1ccc(COc2ccccc2CNC2CCc3ncnn3C2)cc1 (stereo not given) | 4.249
CN(C)S(=O)(=O)N1CCC[C@]2(C[C@@H](Oc3ncccc3F)CO2)C1.O=C(O)C(F)(F)F | -8.336
Cc1cnn(CC2CCCCN2CC(=O)Nc2nncs2)c1 (stereo not given) | 18.17
C[C@@H]1CN(C(=O)c2ccc[nH]2)C[C@]12CCN(CCN1CCCC1)C2=O.O=C(O)C(F)(F)F | 22.28
CCCNC(c1cccnc1)c1ccc(F)c(C)c1.Cl.Cl (stereo not given) | -18.54
CCc1cc(N(C)Cc2ccnc(C)c2)n2nc(C)c(C)c2n1 | 28.31
O=C(NCc1ccccn1)[C@@H]1CCO[C@@H]2CCN(Cc3ccoc3)C[C@H]21.O=C(O)C(F)(F)F.O=C(O)C(F)(F)F | 8.703
O=C(O)C(F)(F)F.O=C1COC2(CCN(C(=O)c3ccoc3)CC2)CN1Cc1ccccn1 | -25.96
CN(C)Cc1ccccc1NC(=O)c1ccc(C#N)cc1 | -24.53
CN[C@@H]1CCC[C@@H](Oc2ccccc2Oc2ccc(C)cc2)[C@@H]1O | 50.23
c1ccc(-c2nc3c(c(NCCn4cccc4)n2)CCNCC3)nc1 | -4.2
O=C(C1CCCc2[nH]ncc21)N1CCCC2(C1)OCCO2 (stereo not given) | 10.11
Cc1ccc2nc(CN(C)Cc3n[nH]c4c3CCCCC4)[nH]c2c1C | 106.9
CCn1ccc(-c2cc(C(=O)O)n3nc(C)c(Cl)c3n2)n1 | 6.637
CNC(=O)[C@@]12CCO[C@@H]1CCN(S(=O)(=O)c1cccnc1)C2.O=C(O)C(F)(F)F | 3.091
CCC1=N[C@@]2(CC[C@@H]3CN(Cc4ccccc4C)C[C@@H]32)C(=O)N1C.O=C(O)C(F)(F)F | -3.912
CC(C)n1cnc2ccc(NC(=O)CCCn3cccn3)cc2c1=O | -15.69
CC(C)c1cc2c(s1)NC(c1ccccn1)NC2=O (stereo not given) | 100.6
CSc1[nH]nc(NC(=O)c2ccncc2)c1C#N | 6.331
O=C(O)C(F)(F)F.O=C(O)C(F)(F)F.O=C1[C@H]2CN(Cc3ccccn3)C[C@H]2CN1c1ccsc1 | -8.069

Compound | Percent Effect [%]
COc1ccc(CN2C[C@H]3CN(c4ccsc4)C(=O)[C@H]3C2)cc1.O=C(O)C(F)(F)F | 16.76
Cc1noc(NC(=O)c2ccc(C#N)cc2)n1 | 69.42
O=c1[nH]c(N2CCCCC2)nc2c1CCN(Cc1cccnc1)C2 | -9.833
Cc1csc2ncc(-c3ccnc(N4CCC[C@@H]4CO)n3)c(=O)n12 | -11.68
CCOCC1CN(c2ccc(C)nn2)Cc2cnn(CC)c21.O=C(O)C(F)(F)F.O=C(O)C(F)(F)F (stereo not given) | 34.67
c1ccc(OCCNc2ncnc3sc4c(c23)CCNC4)cc1 | 56.72
O=C(O)C(F)(F)F.O=C(O)C(F)(F)F.O=C1CC2(CCN(Cc3ccncc3)C2)CN1c1ccc2c(c1)OCO2 (stereo not given) | -29.31
Cl.Nc1cnn(CC(=O)N2CCCCC2)c1 | -8.542
CN1C[C@H](O)C[C@H]1c1nc(-c2ccc(OC(F)(F)F)cc2)no1 | -7.267
CC(C)CN1CC(O)CN(C(=O)c2cccc(C(F)(F)F)c2)CC1=O (stereo not given) | 3.734
CC(OCC1CC1)C(=O)Nc1nccn1Cc1ccccc1 (stereo not given) | 81.58
COCC1CN(Cc2ccc3c(c2)OCO3)Cc2ncn(C)c21.O=C(O)C(F)(F)F.O=C(O)C(F)(F)F (stereo not given) | -21.56
Cc1ccccc1C(=O)N1CC[C@@H](N(C)C)[C@@H]1Cc1cnn(C)c1.O=C(O)C(F)(F)F | -16.62
O=C(O)C(F)(F)F.c1cc(CN2CCO[C@H]3[C@H](OCC4CCOCC4)CC[C@@H]32)co1 | 4.016
CC(C)(C)C(=O)N1C[C@H](c2ccsc2)[C@H]2CN(C3CCCCC3)CC[C@H]21.Cl | 6.818
Cc1ccc(CN(C)C(=O)c2n[nH]c(N)c2-c2ccccc2)o1 | -6.81
Cc1oncc1C(=O)N[C@@H]1CN(C2CCC2)C[C@@H]2CCCO[C@@H]21.O=C(O)C(F)(F)F | 25.58
CCn1cc2c(n1)CN(CC1CC1)CC2COCC1CC1.O=C(O)C(F)(F)F (stereo not given) | 0.92
CN(C)C(=O)COCC1CN(Cc2cccs2)Cc2ncn(C)c21.O=C(O)C(F)(F)F.O=C(O)C(F)(F)F (stereo not given) | -34.33
Cc1ccc2c(c1)C(NC1CC1)CC21CCNCC1.Cl (stereo not given) | -15.52
CCn1ccnc1CN1CCCC1Cn1cc(C)cn1 (stereo not given) | 89.45
Cc1ccc(C(=O)N2CCc3c(CN4CCCC4)nn(C)c3C2)cc1C.O=C(O)C(F)(F)F | -28.38
CC(C)CNc1nc(C(=O)/N=c2\[nH]nc(C(C)(C)C)s2)cs1 | 29.68

Compound | Percent Effect [%]
CC(=O)N(Cc1noc(C2CC2)n1)C1CCN(Cc2ccncc2)C1 (stereo not given) | -2.088
Cc1ccc2c(c1)CCC21CCN(C(=O)CN(C)C)CC1.O=C(O)C(F)(F)F | -22.19
CN(C)C[C@]12COC[C@H]1CN(C(=O)CCc1ccccc1)C2.O=C(O)C(F)(F)F | -31.23
CC(C)N1CCC2(CCCNC2)C1=O.Cl (stereo not given) | -7.448
O=C(CCNc1ncc2c(n1)CCN2c1ccccc1)N1CCCC1 | 58.85
CCCc1nnc(C(=O)N(C)Cc2ccc(OC)cc2)o1 | -0.8003
O=C(C1CC(F)(F)C1)N1C[C@@H]2CN(CC3CCCC3)CCO[C@@H]2C1.O=C(O)C(F)(F)F | -23.11
O=C(O)CCCC(=O)N1CCC(c2noc3cc(F)ccc23)CC1 | 20.09
COCCN1CC2(CCOCC2)c2cc(NC(=O)C3CC=CC3)ccc21.O=C(O)C(F)(F)F | 100.7
CCc1cc(N(C)Cc2cc[nH]n2)n2nc(C)c(C)c2n1 | 19.05
O=C(O)c1cc(/C=C/c2cccc3ccccc23)ncn1 | -14.83
CC(C)Oc1ncnc2c1CCN(Cc1cccs1)CC2 | 17.98
CCc1ccc(CN(C/C=C/c2ccccc2)CCOC)nc1 | 98.48
CN(C)Cc1cc(=O)n2c(n1)CN(CC1CC1)CCC2 | -15.16
Cc1ccc(C(=O)N2CC(=O)N(Cc3ccco3)CC(O)C2)cc1 (stereo not given) | 34.47
O=C(O)C(F)(F)F.O=C(O)C(F)(F)F.O=C(O)C(F)(F)F.O=C1CO[C@@H]2CN(Cc3ccncc3)C[C@H]2N1Cc1ccncc1 | -33.4
O=C(O)C(F)(F)F.O=C(O)C(F)(F)F.c1cncc(CN2CC[C@H]3O[C@@H](COCC4CCOCC4)CC[C@H]32)c1 | -5.632
Cc1cccn2cc(CN3CCCC(c4noc(C5CC5)n4)C3)nc12 (stereo not given) | 100.9
Cc1ccc2c(c1)C(NCc1ccccn1)CC2 (stereo not given) | 89.07
Cc1ccc(C2CCCCCN2Cc2cn(C)nc2C)s1 (stereo not given) | 11.6
CC[C@@H]1N(Cc2nccs2)CCC[C@]12CCC(=O)N2C.O=C(O)C(F)(F)F | -9.457
